About 21,000 targets were measured; listed, in parts, are those with the largest changes and a random draw of the rest.
compound: Cc1cc(ccc1-c1ccccc1)C(=O)N1CCCN(CC1)C(=O)CCl [compound 10]; test: probe-labelled cysteine peptide fold change vs DMSO (competition) (log2 fold change); higher = less target engagement (more negative = stronger competition); details: 10 µM; THP-1; incubation time: 4 h
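Note: competitive profiling in live THP-1 cells: cysteine peptides tagged with an iodoacetamide desthiobiotin (IA-DTB) probe, intensity after compound treatment relative to DMSO-treated cells.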

UniProt P21953, sequence (P21953 whole entry, looked up): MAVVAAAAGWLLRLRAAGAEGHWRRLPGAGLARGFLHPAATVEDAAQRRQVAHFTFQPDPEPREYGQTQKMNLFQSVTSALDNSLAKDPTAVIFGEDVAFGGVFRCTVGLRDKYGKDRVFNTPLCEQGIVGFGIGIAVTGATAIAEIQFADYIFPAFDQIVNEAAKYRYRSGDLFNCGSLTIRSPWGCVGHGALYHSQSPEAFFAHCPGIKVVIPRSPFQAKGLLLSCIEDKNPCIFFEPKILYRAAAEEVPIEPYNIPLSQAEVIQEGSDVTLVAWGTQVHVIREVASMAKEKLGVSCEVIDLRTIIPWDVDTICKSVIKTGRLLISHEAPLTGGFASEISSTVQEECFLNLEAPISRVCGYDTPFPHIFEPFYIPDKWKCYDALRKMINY
UniProt P27708, sequence (P27708 whole entry, looked up): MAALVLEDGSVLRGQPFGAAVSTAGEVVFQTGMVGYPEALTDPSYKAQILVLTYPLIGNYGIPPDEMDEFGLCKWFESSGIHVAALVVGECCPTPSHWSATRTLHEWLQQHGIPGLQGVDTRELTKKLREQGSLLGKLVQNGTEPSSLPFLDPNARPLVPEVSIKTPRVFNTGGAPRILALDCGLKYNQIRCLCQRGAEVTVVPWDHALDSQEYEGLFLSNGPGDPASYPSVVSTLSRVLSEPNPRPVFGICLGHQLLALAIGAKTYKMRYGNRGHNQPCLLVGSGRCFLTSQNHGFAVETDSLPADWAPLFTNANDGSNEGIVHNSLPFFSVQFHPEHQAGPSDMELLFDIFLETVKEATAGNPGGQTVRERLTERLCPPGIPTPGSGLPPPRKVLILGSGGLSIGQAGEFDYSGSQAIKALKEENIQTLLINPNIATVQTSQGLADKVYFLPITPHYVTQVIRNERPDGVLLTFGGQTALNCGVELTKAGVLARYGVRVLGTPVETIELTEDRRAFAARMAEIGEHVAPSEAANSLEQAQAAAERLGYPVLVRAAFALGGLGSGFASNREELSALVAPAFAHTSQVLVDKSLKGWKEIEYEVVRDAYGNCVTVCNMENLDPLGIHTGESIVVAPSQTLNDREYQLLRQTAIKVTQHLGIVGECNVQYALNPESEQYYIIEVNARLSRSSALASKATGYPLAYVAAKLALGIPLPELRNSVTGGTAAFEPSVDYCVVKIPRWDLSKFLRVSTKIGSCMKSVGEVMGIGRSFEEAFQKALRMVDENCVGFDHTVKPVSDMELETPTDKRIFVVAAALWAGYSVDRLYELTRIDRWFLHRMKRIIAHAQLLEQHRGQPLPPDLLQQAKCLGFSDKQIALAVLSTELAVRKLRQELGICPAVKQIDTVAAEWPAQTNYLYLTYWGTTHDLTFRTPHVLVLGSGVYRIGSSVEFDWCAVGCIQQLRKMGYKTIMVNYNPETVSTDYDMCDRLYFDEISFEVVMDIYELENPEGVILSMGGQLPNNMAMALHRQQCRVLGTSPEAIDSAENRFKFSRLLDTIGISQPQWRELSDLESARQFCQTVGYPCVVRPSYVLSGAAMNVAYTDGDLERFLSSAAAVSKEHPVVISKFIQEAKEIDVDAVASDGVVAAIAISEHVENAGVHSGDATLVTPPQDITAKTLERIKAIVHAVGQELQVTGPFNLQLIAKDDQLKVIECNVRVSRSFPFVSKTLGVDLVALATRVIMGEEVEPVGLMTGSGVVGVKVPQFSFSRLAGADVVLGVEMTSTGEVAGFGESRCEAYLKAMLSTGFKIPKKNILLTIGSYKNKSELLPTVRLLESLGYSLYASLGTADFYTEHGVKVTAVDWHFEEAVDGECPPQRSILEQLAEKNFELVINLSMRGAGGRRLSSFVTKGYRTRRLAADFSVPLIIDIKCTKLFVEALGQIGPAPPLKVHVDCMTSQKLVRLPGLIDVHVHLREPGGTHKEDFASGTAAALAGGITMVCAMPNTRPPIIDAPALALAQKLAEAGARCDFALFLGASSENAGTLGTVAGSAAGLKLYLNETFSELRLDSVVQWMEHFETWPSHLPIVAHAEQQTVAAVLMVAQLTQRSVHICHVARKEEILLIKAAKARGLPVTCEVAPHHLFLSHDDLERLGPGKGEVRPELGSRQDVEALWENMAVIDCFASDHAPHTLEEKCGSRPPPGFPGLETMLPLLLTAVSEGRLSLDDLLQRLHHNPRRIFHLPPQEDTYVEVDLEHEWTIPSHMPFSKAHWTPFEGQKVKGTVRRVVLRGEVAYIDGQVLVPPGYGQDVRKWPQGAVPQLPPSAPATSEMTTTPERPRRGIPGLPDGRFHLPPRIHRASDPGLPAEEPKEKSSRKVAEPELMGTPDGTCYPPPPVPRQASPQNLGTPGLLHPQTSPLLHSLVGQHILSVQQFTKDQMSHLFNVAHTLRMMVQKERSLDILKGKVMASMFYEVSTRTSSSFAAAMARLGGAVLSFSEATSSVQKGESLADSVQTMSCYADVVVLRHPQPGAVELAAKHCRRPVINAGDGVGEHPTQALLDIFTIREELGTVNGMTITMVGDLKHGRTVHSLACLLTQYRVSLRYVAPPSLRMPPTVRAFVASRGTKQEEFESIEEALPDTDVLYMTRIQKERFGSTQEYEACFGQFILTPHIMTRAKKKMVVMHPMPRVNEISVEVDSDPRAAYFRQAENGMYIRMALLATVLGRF

Going from “CBX8_Q9HC52_142_NMGLSPPASSTSTSSTCR (UniProt Q9HC52)” to “CHORDC1_Q9UHD1_86_ELCELK (UniProt Q9UHD1)”, the “probe-labelled cysteine peptide fold change” value rises from -0.187 to -0.0657.

First: BRAP_Q7Z569_47_TTLASAVACLEGK (UniProt Q7Z569)
Second: CEPT1_Q9Y6K0_30_CGDSHPESPVGFGHMSTTGCVLNK (UniProt Q9Y6K0)
The “probe-labelled cysteine peptide fold change” value of the first is higher: -0.252 for the first, -2.38 for the second.

Compared with “CASP10_Q92851_169_IDEDNLTCLEDLCK (UniProt Q92851)”, “AVEN_Q9NQS1_169_EWDSEASCPK (UniProt Q9NQS1)” is lower in “probe-labelled cysteine peptide fold change” value: -0.0609 for the first, -0.857 for the second.

First: CELF2_O95319_174_GCAFVTFSTR (UniProt O95319)
UniProt O95319, sequence (O95319 whole entry, looked up): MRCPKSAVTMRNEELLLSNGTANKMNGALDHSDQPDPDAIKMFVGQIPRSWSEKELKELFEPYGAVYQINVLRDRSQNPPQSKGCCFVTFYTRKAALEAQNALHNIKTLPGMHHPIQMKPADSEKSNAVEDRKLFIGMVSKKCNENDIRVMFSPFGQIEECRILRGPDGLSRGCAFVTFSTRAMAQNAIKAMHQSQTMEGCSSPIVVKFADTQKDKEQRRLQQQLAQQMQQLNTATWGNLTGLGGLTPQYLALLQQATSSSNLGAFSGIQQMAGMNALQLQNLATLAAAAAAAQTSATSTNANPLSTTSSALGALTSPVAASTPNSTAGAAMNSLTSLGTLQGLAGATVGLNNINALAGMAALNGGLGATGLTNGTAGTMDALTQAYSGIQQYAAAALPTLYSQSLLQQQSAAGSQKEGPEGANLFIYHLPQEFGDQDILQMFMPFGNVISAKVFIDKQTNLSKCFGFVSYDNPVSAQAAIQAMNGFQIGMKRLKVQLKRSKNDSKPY
Second: BIRC6_Q9NR09_3773_TAIENATVAFFLQCISCHPNNQK (UniProt Q9NR09)
The “probe-labelled cysteine peptide fold change” value of the first is lower: 0.0275 for the first, 0.213 for the second.

First: BOP1_Q14137_108_TTEEQVQASTPCPR (UniProt Q14137)
UniProt Q14137, sequence (Q14137 whole entry, looked up): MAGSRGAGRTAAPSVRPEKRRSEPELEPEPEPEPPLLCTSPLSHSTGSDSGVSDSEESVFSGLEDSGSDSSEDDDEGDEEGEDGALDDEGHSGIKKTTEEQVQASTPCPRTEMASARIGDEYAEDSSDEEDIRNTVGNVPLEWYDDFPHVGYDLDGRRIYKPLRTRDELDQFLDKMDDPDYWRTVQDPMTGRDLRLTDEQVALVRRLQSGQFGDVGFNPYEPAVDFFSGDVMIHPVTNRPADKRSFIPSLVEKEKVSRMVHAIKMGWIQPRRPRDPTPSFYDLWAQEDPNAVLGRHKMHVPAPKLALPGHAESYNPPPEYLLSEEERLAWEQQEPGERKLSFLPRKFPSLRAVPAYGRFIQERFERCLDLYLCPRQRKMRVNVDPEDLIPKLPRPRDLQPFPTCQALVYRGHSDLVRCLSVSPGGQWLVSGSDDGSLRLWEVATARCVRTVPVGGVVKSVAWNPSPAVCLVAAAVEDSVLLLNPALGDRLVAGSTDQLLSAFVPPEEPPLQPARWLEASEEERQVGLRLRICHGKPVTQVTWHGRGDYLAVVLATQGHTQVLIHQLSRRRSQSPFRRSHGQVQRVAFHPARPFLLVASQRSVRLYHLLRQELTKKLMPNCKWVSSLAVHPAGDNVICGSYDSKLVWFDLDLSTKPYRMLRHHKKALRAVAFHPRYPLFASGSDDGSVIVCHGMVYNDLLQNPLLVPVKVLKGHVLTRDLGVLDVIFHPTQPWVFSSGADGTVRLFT
Second: CAMK2B_Q13554_116_EYYSEADASHCIQQILEAVLHCHQMGVVHR (UniProt Q13554)
UniProt Q13554, sequence (Q13554 whole entry, looked up): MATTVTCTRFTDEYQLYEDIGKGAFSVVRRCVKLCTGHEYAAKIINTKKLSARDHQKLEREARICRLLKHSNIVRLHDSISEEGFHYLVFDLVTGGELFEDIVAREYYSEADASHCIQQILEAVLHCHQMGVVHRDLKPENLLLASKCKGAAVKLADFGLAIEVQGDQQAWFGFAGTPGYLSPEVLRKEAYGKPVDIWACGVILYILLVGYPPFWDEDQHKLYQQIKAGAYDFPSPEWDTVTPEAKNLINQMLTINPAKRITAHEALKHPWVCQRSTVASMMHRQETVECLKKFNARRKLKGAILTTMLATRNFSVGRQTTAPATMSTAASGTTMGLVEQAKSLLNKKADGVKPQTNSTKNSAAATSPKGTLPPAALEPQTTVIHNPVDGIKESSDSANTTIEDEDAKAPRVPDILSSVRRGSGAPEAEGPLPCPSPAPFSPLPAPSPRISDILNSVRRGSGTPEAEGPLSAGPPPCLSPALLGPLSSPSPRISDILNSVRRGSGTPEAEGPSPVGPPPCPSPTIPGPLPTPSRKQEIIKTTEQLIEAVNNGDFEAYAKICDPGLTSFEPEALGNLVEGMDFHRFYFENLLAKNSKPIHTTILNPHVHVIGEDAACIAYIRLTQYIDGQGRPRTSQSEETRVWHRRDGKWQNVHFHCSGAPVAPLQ
The “probe-labelled cysteine peptide fold change” value of the first is lower: -0.185 for the first, -0.0191 for the second.

Compared with “CCAR2_Q8N163_515_RNAETPEATTQQETDTDLPEAPPPPLEPAVIARPGCVNLSLHGIVEDR (UniProt Q8N163)”, “CARD9_Q9H257_402_ADELQLQVFQCEAQLLAVEGR (UniProt Q9H257)” is higher in “probe-labelled cysteine peptide fold change” value: 0.107 for the first, 0.18 for the second.

First: CDC45_O75419_267_HNHRNEDEENTLSVDCTR (UniProt O75419)
Second: BRD1_O95696_294_TDDDRWGHVVCALWIPEVGFANTVFIEPIDGVR (UniProt O95696)
The “probe-labelled cysteine peptide fold change” value of the first is higher: 0.0632 for the first, -0.0156 for the second.

Compared with “CEP192_Q8TEP8_1562_APVEVAPCADVVTR (UniProt Q8TEP8)”, “BCKDHB_P21953_361_VCGYDTPFPHIFEPFYIPDK (UniProt P21953)” is higher in “probe-labelled cysteine peptide fold change” value: -0.611 for the first, -0.0395 for the second.

First: CARM1_Q86X55_438_AGDTLSGTCLLIANK (UniProt Q86X55)
Second: CFL1_P23528_39_AVLFCLSEDK (UniProt P23528)
The “probe-labelled cysteine peptide fold change” value of the first is lower: 0.0534 for the first, 0.0825 for the second.

Going from “CAND1_Q86VP6_802_CVAALTR (UniProt Q86VP6)” to “CELF1_Q92879_119_CTENDIR (UniProt Q92879)”, the “probe-labelled cysteine peptide fold change” value falls from 0.211 to 0.0497.

Going from “CASP2_P42575_30_ILGVCGMHPHHQETLKK (UniProt P42575)” to “CAD_P27708_2161_FGSTQEYEACFGQFILTPHIMTR (UniProt P27708)”, the “probe-labelled cysteine peptide fold change” value rises from -0.432 to 0.0378.

First: CDK5_Q00535_117_GLGFCHSR (UniProt Q00535)
Second: CBX1_P83916_156_CPQVVISFYEER (UniProt P83916)
The “probe-labelled cysteine peptide fold change” value of the first is lower: 0.00449 for the first, 0.121 for the second.

First: CEP170_Q5SW79_30_EMIFVGRDDCELMLQSR (UniProt Q5SW79)
Second: CDC42_P60953_105_EKWVPEITHHCPK (UniProt P60953)
The “probe-labelled cysteine peptide fold change” value of the first is higher: -0.075 for the first, -0.508 for the second.

Compared with “CEPT1_Q9Y6K0_11+30_CGDSHPESPVGFGHMSTTGCVLNK (UniProt Q9Y6K0)”, “CHPF_Q8IZ52_243_YCHGGFGVLLSR (UniProt Q8IZ52)” is higher in “probe-labelled cysteine peptide fold change” value: -1.98 for the first, -0.176 for the second.

First: C17orf75_Q9HAS0_265_FLSVASLQGLIHEGTMTSLCMAMTEEQHK (UniProt Q9HAS0)
Second: CHORDC1_Q9UHD1_59_RTTDFSDFLSIVGCTK (UniProt Q9UHD1)
The “probe-labelled cysteine peptide fold change” value of the first is higher: 0.0249 for the first, -0.167 for the second.

Compared with “CBX4_O00257_185_EAPSPTCPDLGAK (UniProt O00257)”, “BRIX1_Q8TDN6_52_RHATAEEVEEEERDRIPGPVCK (UniProt Q8TDN6)” is lower in “probe-labelled cysteine peptide fold change” value: -0.129 for the first, -0.278 for the second.

First: CBR1_P16152_226_ILLNACCPGWVR (UniProt P16152)
Second: CBR1_P16152_122_DVCTELLPLIK (UniProt P16152)
The “probe-labelled cysteine peptide fold change” value of the first is lower: -0.103 for the first, 0.109 for the second.

Going from “BTBD10_Q9BSF8_86_TESQLTPCIR (UniProt Q9BSF8)” to “BHLHE22_Q8NFJ8_156_GSVAESSGGEQSPDDDSDGRCELVLR (UniProt Q8NFJ8)”, the “probe-labelled cysteine peptide fold change” value rises from -0.608 to -0.393.

“CENPF_P49454_339_CRDELVR (UniProt P49454)” was tested, and the “probe-labelled cysteine peptide fold change” value was 0.481.

same assay, conditions: 50 µM; THP-1; incubation time: 4 h

First: CBX8_Q9HC52_142_NMGLSPPASSTSTSSTCR (UniProt Q9HC52)
Second: CHORDC1_Q9UHD1_86_ELCELK (UniProt Q9UHD1)
The “probe-labelled cysteine peptide fold change” value of the first is lower: -0.373 for the first, 0.205 for the second.

Compared with “BRAP_Q7Z569_47_TTLASAVACLEGK (UniProt Q7Z569)”, “CEPT1_Q9Y6K0_30_CGDSHPESPVGFGHMSTTGCVLNK (UniProt Q9Y6K0)” is lower in “probe-labelled cysteine peptide fold change” value: -0.245 for the first, -2.51 for the second.

First: CASP10_Q92851_169_IDEDNLTCLEDLCK (UniProt Q92851)
UniProt Q92851, sequence (Q92851 whole entry, looked up): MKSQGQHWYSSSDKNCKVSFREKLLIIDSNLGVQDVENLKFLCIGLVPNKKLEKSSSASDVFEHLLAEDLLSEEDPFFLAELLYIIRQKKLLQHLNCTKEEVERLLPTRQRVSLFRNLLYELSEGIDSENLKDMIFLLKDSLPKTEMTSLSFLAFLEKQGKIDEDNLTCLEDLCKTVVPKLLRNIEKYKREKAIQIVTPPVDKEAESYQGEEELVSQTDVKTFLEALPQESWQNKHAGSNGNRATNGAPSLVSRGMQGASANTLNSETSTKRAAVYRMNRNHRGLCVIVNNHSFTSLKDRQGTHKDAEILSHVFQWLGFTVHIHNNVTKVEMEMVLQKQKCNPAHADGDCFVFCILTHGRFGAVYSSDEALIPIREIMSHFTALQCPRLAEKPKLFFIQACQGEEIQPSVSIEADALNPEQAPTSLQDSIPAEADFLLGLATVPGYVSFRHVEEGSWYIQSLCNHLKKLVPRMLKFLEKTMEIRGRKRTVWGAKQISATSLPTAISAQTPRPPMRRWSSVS
Second: AVEN_Q9NQS1_169_EWDSEASCPK (UniProt Q9NQS1)
The “probe-labelled cysteine peptide fold change” value of the first is higher: 0.0728 for the first, -2.39 for the second.

First: CELF2_O95319_174_GCAFVTFSTR (UniProt O95319)
Second: BIRC6_Q9NR09_3773_TAIENATVAFFLQCISCHPNNQK (UniProt Q9NR09)
The “probe-labelled cysteine peptide fold change” value of the first is lower: 0.0429 for the first, 0.136 for the second.

First: BOP1_Q14137_108_TTEEQVQASTPCPR (UniProt Q14137)
Second: CAMK2B_Q13554_116_EYYSEADASHCIQQILEAVLHCHQMGVVHR (UniProt Q13554)
The “probe-labelled cysteine peptide fold change” value of the first is lower: -0.638 for the first, 0.141 for the second.

Compared with “CCAR2_Q8N163_515_RNAETPEATTQQETDTDLPEAPPPPLEPAVIARPGCVNLSLHGIVEDR (UniProt Q8N163)”, “CARD9_Q9H257_402_ADELQLQVFQCEAQLLAVEGR (UniProt Q9H257)” is higher in “probe-labelled cysteine peptide fold change” value: -0.245 for the first, 0.639 for the second.

Compared with “CDC45_O75419_267_HNHRNEDEENTLSVDCTR (UniProt O75419)”, “BRD1_O95696_294_TDDDRWGHVVCALWIPEVGFANTVFIEPIDGVR (UniProt O95696)” is higher in “probe-labelled cysteine peptide fold change” value: -0.279 for the first, 0.0676 for the second.

Going from “CEP192_Q8TEP8_1562_APVEVAPCADVVTR (UniProt Q8TEP8)” to “BCKDHB_P21953_361_VCGYDTPFPHIFEPFYIPDK (UniProt P21953)”, the “probe-labelled cysteine peptide fold change” value rises from -0.285 to 0.155.

First: CARM1_Q86X55_438_AGDTLSGTCLLIANK (UniProt Q86X55)
Second: CFL1_P23528_39_AVLFCLSEDK (UniProt P23528)
The “probe-labelled cysteine peptide fold change” value of the first is higher: 0.146 for the first, 0.0485 for the second.

Compared with “CAND1_Q86VP6_802_CVAALTR (UniProt Q86VP6)”, “CELF1_Q92879_119_CTENDIR (UniProt Q92879)” is higher in “probe-labelled cysteine peptide fold change” value: -0.156 for the first, 0.276 for the second.

Going from “CASP2_P42575_30_ILGVCGMHPHHQETLKK (UniProt P42575)” to “CAD_P27708_2161_FGSTQEYEACFGQFILTPHIMTR (UniProt P27708)”, the “probe-labelled cysteine peptide fold change” value rises from -1.14 to 0.111.

Going from “CDK5_Q00535_117_GLGFCHSR (UniProt Q00535)” to “CBX1_P83916_156_CPQVVISFYEER (UniProt P83916)”, the “probe-labelled cysteine peptide fold change” value falls from 0.158 to -0.00934.

Compared with “CEP170_Q5SW79_30_EMIFVGRDDCELMLQSR (UniProt Q5SW79)”, “CDC42_P60953_105_EKWVPEITHHCPK (UniProt P60953)” is lower in “probe-labelled cysteine peptide fold change” value: 0.0343 for the first, -0.929 for the second.

First: CEPT1_Q9Y6K0_11+30_CGDSHPESPVGFGHMSTTGCVLNK (UniProt Q9Y6K0)
Second: CHPF_Q8IZ52_243_YCHGGFGVLLSR (UniProt Q8IZ52)
The “probe-labelled cysteine peptide fold change” value of the first is lower: -2.17 for the first, 0.255 for the second.

Going from “C17orf75_Q9HAS0_265_FLSVASLQGLIHEGTMTSLCMAMTEEQHK (UniProt Q9HAS0)” to “CHORDC1_Q9UHD1_59_RTTDFSDFLSIVGCTK (UniProt Q9UHD1)”, the “probe-labelled cysteine peptide fold change” value rises from -0.756 to -0.292.

First: CBX4_O00257_185_EAPSPTCPDLGAK (UniProt O00257)
Second: BRIX1_Q8TDN6_52_RHATAEEVEEEERDRIPGPVCK (UniProt Q8TDN6)
The “probe-labelled cysteine peptide fold change” value of the first is higher: -0.0437 for the first, -0.296 for the second.

Compared with “CBR1_P16152_226_ILLNACCPGWVR (UniProt P16152)”, “CBR1_P16152_122_DVCTELLPLIK (UniProt P16152)” is higher in “probe-labelled cysteine peptide fold change” value: -0.297 for the first, 0.509 for the second.

Going from “BTBD10_Q9BSF8_86_TESQLTPCIR (UniProt Q9BSF8)” to “BHLHE22_Q8NFJ8_156_GSVAESSGGEQSPDDDSDGRCELVLR (UniProt Q8NFJ8)”, the “probe-labelled cysteine peptide fold change” value rises from -1.07 to -0.217.

In the case of “CENPF_P49454_339_CRDELVR (UniProt P49454)”, the “probe-labelled cysteine peptide fold change” value is reported as 0.506.

— the supplement of paper PMC12067093, “Discovery and optimisation of a covalent ligand for TRIM25 and its application to targeted protein ubiquitination” (Chemical Science, 2025)
